“And” between values parts separate entries of the source, which are not always exact repeats. Identical values can stand only once. Records with an inconclusive call do not appear. Unmarked numbers belong to inactive results. The source made the active and inactive calls. Calls come from the whole dose curve; as a rule, active = well fitted inhibition curve with a large enough effect; inconclusive = small, poorly fitted or top-dose-only effect; inactive = flat fitted curve, though single readings scatter.
What follows are compounds tested against Ubiquitin carboxyl-terminal hydrolase 1 (Homo sapiens) (UniProt O94782) (assay: Inhibitors of USP1/UAF1: Pilot qHTS (AID 504865; note: nearly all actives have a fitted effect of over 35% in size;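 for activity change, negative = inhibition: rhodamine fluorescence freed from ubiquitin-rhodamine substrate followed over time; top concentration of the series differs between compounds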)). Settings: purified USP1/UAF1, Ub-rhodamine cleavage fluorescence; series mostly up to 114 µM; activity change, negative = inhibition: at the top concentration.
Method in brief: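 USP1/UAF1 complex at 1 nM preincubated 15 min at room temperature with compound, then Ub-Rho substrate added at 150 nM final. Fluorescence (480/540 nm) read kinetically in 50 mM HEPES pH 7.8, 0.5 mM EDTA, 1 mM TCEP, 0.1 mg/ml BSA, 0.01% Tween-20.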
% is set by controls: 0 for no effect and ±100 for the full control effect; potency is the fitted concentration of half-maximal effect.

Ubiquitin carboxyl-terminal hydrolase 1 (Homo sapiens), sequence (O94782 whole entry, looked up): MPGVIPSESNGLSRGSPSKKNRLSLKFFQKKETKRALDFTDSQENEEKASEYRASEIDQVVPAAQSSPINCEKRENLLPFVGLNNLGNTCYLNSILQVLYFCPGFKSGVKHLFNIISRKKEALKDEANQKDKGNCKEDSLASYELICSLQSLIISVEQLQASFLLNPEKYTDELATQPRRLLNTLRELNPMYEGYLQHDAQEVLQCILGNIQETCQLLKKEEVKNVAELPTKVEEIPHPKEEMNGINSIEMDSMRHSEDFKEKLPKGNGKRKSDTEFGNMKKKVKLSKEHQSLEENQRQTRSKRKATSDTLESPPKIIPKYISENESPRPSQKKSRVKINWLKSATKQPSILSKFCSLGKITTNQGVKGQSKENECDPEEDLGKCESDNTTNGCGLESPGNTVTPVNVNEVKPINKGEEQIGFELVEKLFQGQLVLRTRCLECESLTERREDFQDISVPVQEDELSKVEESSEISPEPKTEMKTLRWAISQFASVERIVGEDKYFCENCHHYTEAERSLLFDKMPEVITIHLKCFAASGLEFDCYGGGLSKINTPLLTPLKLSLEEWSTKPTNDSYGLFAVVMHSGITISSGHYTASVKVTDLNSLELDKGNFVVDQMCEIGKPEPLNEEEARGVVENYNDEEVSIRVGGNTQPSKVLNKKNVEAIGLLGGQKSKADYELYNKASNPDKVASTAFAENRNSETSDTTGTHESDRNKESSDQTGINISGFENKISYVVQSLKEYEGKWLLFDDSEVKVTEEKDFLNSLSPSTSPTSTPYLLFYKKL

Question: CCN1CCN(c2cc3c(cc2F)c(=O)c(C(=O)O)cn3C2CC2)CC1 was tested. Which “activity change, negative = inhibition” value did it give?
Answer: -2.34%

Question: For Nc1ccc(C(=O)O)cc1, which Potency is on record?
Answer: inactive

Question: Which “activity change, negative = inhibition” value does the source give for CO/N=C1\CN(c2nc3c(cc2F)c(=O)c(C(=O)O)cn3C2CC2)CC1CN (stereo not drawn) here?
Answer: -7.39%

Question: How did the “activity change, negative = inhibition” value turn out when O=c1ccc2ccccc2o1 was run?
Answer: -8.85%

Question: How did the “activity change, negative = inhibition” value turn out when O=C1OCCN1/N=C/c1ccc([N+](=O)[O-])o1 was run?
Answer: -3%

Question: With CC(C)(Oc1ccc(Cl)cc1)C(=O)O as the compound, how does the “activity change, negative = inhibition” value read?
Answer: -10.2%

Question: For CCN(CCCc1ccccc1)CCCc1ccccc1, which “activity change, negative = inhibition” value is on record?
Answer: 10.5% [at 54.9 µM]

Question: With C=C(CC)C(=O)c1ccc(OCC(=O)O)c(Cl)c1Cl as the compound, how does the Potency read?
Answer: inactive

Question: With CN(C)CCOc1ccccc1Cc1ccccc1 as the compound, how does the “activity change, negative = inhibition” value read?
Answer: -10.9%

Question: For CN(C)/N=N/c1nc[nH]c1C(N)=O, which Potency is on record?
Answer: inactive

Question: With Oc1c(Cl)cc(Cl)cc1Sc1cc(Cl)cc(Cl)c1O as the compound, how does the Potency read?
Answer: 35.5 µM (active) and 20 µM (active)

Question: How did the “activity change, negative = inhibition” value turn out when O=C(O)CCCCC(=O)O was run?
Answer: -5.12%

Question: For C=CCc1ccc(O)c(OC)c1, which Potency is on record?
Answer: inactive

Question: CCC(C(=O)OCCN(CC)CC)c1ccccc1 (stereo not drawn) was tested. Which “activity change, negative = inhibition” value did it give?
Answer: 3.25%

Question: With CC(O)C(=O)O (stereo not drawn) as the compound, how does the “activity change, negative = inhibition” value read?
Answer: 4.19%

Question: CCCCCCc1ccc(O)cc1O was tested. Which Potency did it give?
Answer: 44.7 µM (active)

Question: With CCOc1ccc(NC(=O)CC(C)O)cc1 (stereo not drawn) as the compound, how does the “activity change, negative = inhibition” value read?
Answer: 6.58%

Question: How did the “activity change, negative = inhibition” value turn out when CN(C)C(=S)SC(=S)N(C)C was run?
Answer: -5.39%

Question: Which “activity change, negative = inhibition” value does the source give for c1ccc(OCc2ccc(CCCN3CCOCC3)cc2)cc1 here?
Answer: -11.7%

Question: With COC1=CC(=O)C[C@@H](C)[C@]12Oc1c(Cl)c(OC)cc(OC)c1C2=O as the compound, how does the Potency read?
Answer: inactive

Question: For Cc1cc(N)c2cc(NC(=O)Nc3ccc4nc(C)cc(N)c4c3)ccc2n1, which Potency is on record?
Answer: 10 µM (active)

Question: Which Potency does the source give for Oc1cc(O)c2c(c1)O[C@H](c1ccc(O)c(O)c1)[C@H](O)C2 here?
Answer: inactive

Question: C[C@H]1C[C@H]2[C@@H]3CCC4=CC(=O)C=C[C@]4(C)[C@@]3(Cl)[C@@H](O)C[C@]2(C)[C@@]1(O)C(=O)CO was tested. Which “activity change, negative = inhibition” value did it give?
Answer: -2.16%
